The results in this text go back to PubChem BioAssay (NCI).

Among the test systems are SR leukemia; RPMI-8226 leukemia; OVCAR-8 ovarian; OVCAR-5 ovarian; SK-OV-3 ovarian; IGROV1 ovarian; OVCAR-3 ovarian; HS 578T breast; NCI/ADR-RES ovarian; OVCAR-4 ovarian.
Test in all cases: NCI-60 one-dose screen, 48 h (100 = growth as untreated, 0 = no growth, -100 = all killed)
Common to all, as to details: 10 µM unless noted

About 83,000 compounds went through this panel and 20% of them were active in at least one assay; those are over-represented in the sample as a whole.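 Method: cells in 96-well plates; compound added at one concentration; 48 h incubation; percent growth measured; values under 10 scored active.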 Values without a mark were called inactive. Active and inactive are the calls of the source.

In the case of `Nc1nc(-c2cccc(Br)c2)cc(-c2cc3ccccc3oc2=O)n1`, the growth is 89.6% in the assay with SR leukemia; 98.7% in the assay with RPMI-8226 leukemia; 97.2% with OVCAR-8 ovarian; 106% with OVCAR-5 ovarian; 97.8% in the assay on SK-OV-3 ovarian; 67.2% with IGROV1 ovarian. The growth was 99.6% in the assay with OVCAR-3 ovarian, 87.3% in the assay on HS 578T breast and 105% with NCI/ADR-RES ovarian.

Regarding `Cc1ccc(S(=O)(=O)NC(CCC(=O)Nc2ccccc2)C(=O)Nc2ccccc2)cc1` (stereo not given), the growth was 4.65% (active) in the assay with SR leukemia; -17.1% (active) with RPMI-8226 leukemia; -10.9% (active) in the assay with OVCAR-8 ovarian; -8.85% (active) in the assay with OVCAR-5 ovarian; -4.83% (active) with OVCAR-4 ovarian; -25.1% (active) in the assay on IGROV1 ovarian. Also, the results for the growth in the assay on OVCAR-3 ovarian, with HS 578T breast and in the assay on NCI/ADR-RES ovarian were -42% (active), 2.98% (active) and -24.7% (active), respectively.

In the case of `COc1ccc(-c2nc(SCC(C)C)nc(Nc3ccccc3)c2C#N)cc1`, the growth with SR leukemia is 48.9%; in the assay on RPMI-8226 leukemia it was 87.6%; in the assay on OVCAR-8 ovarian it was 74.4%; in the assay on OVCAR-4 ovarian it was -12.2% (active); in the assay on SK-OV-3 ovarian, 97.6%; in the assay on IGROV1 ovarian, 74.7%. In addition, the figures for the growth in the assay on OVCAR-3 ovarian, in the assay with HS 578T breast and in the assay on NCI/ADR-RES ovarian were 46.2%, 72.7% and 85.9%, respectively.

`c1ccc(Nc2ccccn2)cc1`: the growth with SR leukemia was 80.2%; in the assay on RPMI-8226 leukemia, 89.1%; in the assay on OVCAR-8 ovarian, 107%; in the assay with OVCAR-5 ovarian it was 106%; in the assay on SK-OV-3 ovarian, 105%; with IGROV1 ovarian, 101%. Also, the growth in the assay with OVCAR-3 ovarian is 116%; in the assay with HS 578T breast, 106%; in the assay with NCI/ADR-RES ovarian, 109%.

With `COc1cc2cn3c4ccc(O)cc4[nH]c(=O)c3c2cc1OC`, the growth with SR leukemia is -17.5% (active); in the assay with RPMI-8226 leukemia it was -2.13% (active); with OVCAR-8 ovarian, 0.127% (active); in the assay with OVCAR-5 ovarian it was 30%; in the assay on IGROV1 ovarian, -3.23% (active); with OVCAR-3 ovarian, -13.9% (active). Further, the growth in the assay with HS 578T breast is -11.2% (active); in the assay on NCI/ADR-RES ovarian, 24.7%.

With `COc1ccc(C2CC(=O)c3c(O)cc(OC4OC(COC5OC(C)C(O)C(O)C5O)C(O)C(O)C4O)cc3O2)cc1O` (stereo not given), the growth was 130% with SR leukemia; 123% in the assay on RPMI-8226 leukemia; 94.8% with OVCAR-8 ovarian; 103% in the assay with OVCAR-4 ovarian; 118% in the assay with SK-OV-3 ovarian; 37.7% in the assay with IGROV1 ovarian. Besides, the growth was 131% in the assay with OVCAR-3 ovarian, 106% with HS 578T breast and 109% with NCI/ADR-RES ovarian.

In the case of `CC1Cc2cc(F)ccc2-n2cccc21` (stereo not given), the growth in the assay with SR leukemia is 114%; with RPMI-8226 leukemia it was 111%; in the assay on OVCAR-8 ovarian, 99.5%; with OVCAR-5 ovarian it was 95%; with SK-OV-3 ovarian, 101%; in the assay on IGROV1 ovarian, 92%. Moreover, the growth in the assay on OVCAR-3 ovarian is 109%; with NCI/ADR-RES ovarian, 107%.

For the molecule `O=C1/C(=C/c2ccc(Cl)cc2)CCC/C1=C\c1ccc(Cl)cc1`, the growth was 48.7% with SR leukemia; -0.252% (active) with RPMI-8226 leukemia; 68.9% in the assay with OVCAR-8 ovarian; 96.7% in the assay on OVCAR-5 ovarian; 88% in the assay on SK-OV-3 ovarian; 62.6% with IGROV1 ovarian. The growth in the assay with OVCAR-3 ovarian was 55.8%; in the assay with NCI/ADR-RES ovarian it was 87.2%.

As to `Nc1ccc(S(=O)(=O)Nc2cc(F)cc(F)c2)cc1`, the growth in the assay with SR leukemia is 112%; in the assay on RPMI-8226 leukemia, 106%; in the assay on OVCAR-8 ovarian, 102%; in the assay with OVCAR-4 ovarian it was 101%; in the assay on SK-OV-3 ovarian it was 104%; in the assay on IGROV1 ovarian, -22% (active). The growth in the assay on OVCAR-3 ovarian was 111%; in the assay with HS 578T breast, 92.7%; in the assay with NCI/ADR-RES ovarian it was 117%.

In the case of `OCC(O)C(O)CC1SCCS1` (stereo not given), the growth was 103% in the assay on SR leukemia; 122% with RPMI-8226 leukemia; 96.3% in the assay on OVCAR-8 ovarian; 112% in the assay on OVCAR-4 ovarian; 103% in the assay with SK-OV-3 ovarian; 107% with IGROV1 ovarian. Besides, the values for the growth with OVCAR-3 ovarian, in the assay on HS 578T breast and with NCI/ADR-RES ovarian were 101%, 106% and 102%, respectively.

In the case of `O=C1c2cc([N+](=O)[O-])ccc2-c2cc(Cl)c(NC(=O)C(F)(F)F)cc21`, the growth is 98.6% in the assay on SR leukemia; 102% with RPMI-8226 leukemia; 121% in the assay on OVCAR-8 ovarian; 104% in the assay on OVCAR-5 ovarian; 111% in the assay on SK-OV-3 ovarian; 110% in the assay with IGROV1 ovarian. In addition, the growth with OVCAR-3 ovarian was 133%; in the assay with NCI/ADR-RES ovarian it was 105%.

For `CCCCCCCCc1ccc(CCC(N)(CO)CO)cc1`, the growth was -32.8% (active) in the assay on SR leukemia; -23.2% (active) with RPMI-8226 leukemia; -68.6% (active) in the assay on OVCAR-8 ovarian; 56.8% with OVCAR-5 ovarian; 83.6% with SK-OV-3 ovarian; -37.9% (active) in the assay on IGROV1 ovarian. The results for the growth with OVCAR-3 ovarian and in the assay on NCI/ADR-RES ovarian were -47.9% (active) and 9.65% (active), respectively.

Consider `O=c1[nH]c2cc(O)ccc2n2cc3c(F)cccc3c12`, for which the growth in the assay on SR leukemia was 9.4% (active); with RPMI-8226 leukemia, 46.2%; with OVCAR-8 ovarian, 24.6%; in the assay with OVCAR-5 ovarian, 43.8%; in the assay with SK-OV-3 ovarian, -4.03% (active); with HS 578T breast, -26.1% (active). For the same molecule, in the assay on NCI/ADR-RES ovarian, the growth is 17.2%.

Take `Cc1sc(NC(=O)c2ccc(C(C)(C)C)cc2)c(C(=O)O)c1C`: the growth is 62.8% with SR leukemia; 47.2% in the assay with RPMI-8226 leukemia; 56.5% with OVCAR-8 ovarian; 94% in the assay on OVCAR-5 ovarian; 103% in the assay on SK-OV-3 ovarian; 70.9% in the assay with IGROV1 ovarian. For the same molecule, the growth is 71.7% in the assay with OVCAR-3 ovarian and 58.9% with NCI/ADR-RES ovarian.

Regarding `CCCCCCCCCCCCCCCCCC1=NCCN1CCNC(C)=O`, the growth is 19.3% in the assay on SR leukemia; 91% in the assay on RPMI-8226 leukemia; 98.2% in the assay on OVCAR-8 ovarian; 95.2% with OVCAR-4 ovarian; 107% with SK-OV-3 ovarian; 91.1% with IGROV1 ovarian. The growth is 94.7% with OVCAR-3 ovarian, 110% in the assay on HS 578T breast and 98.2% in the assay on NCI/ADR-RES ovarian.

Turning to `O=C(N/N=C/c1cc(Cl)ccc1O)C(=O)N/N=C/c1cc(Cl)ccc1O`, the growth with SR leukemia was 51.3%; with RPMI-8226 leukemia it was 71.9%; in the assay with OVCAR-8 ovarian it was 60.8%; in the assay with OVCAR-5 ovarian, 72.5%; with SK-OV-3 ovarian, 64.1%; with IGROV1 ovarian, 50.3%. The growth is 15.5% with OVCAR-3 ovarian and 44.2% with NCI/ADR-RES ovarian.
